KinaseGlo FLuc – Counterscreen for Luciferase (Kinase-Glo TM) Inhibition; 200,000 tested, 0.28% active; Kinase-Glo luciferase, ATP luminescence, 8 min; Potency, µM (series often up to 38.3 µM), without a hit: at the top dose activity change, negative = inhibition, usual class: inhibitors; Luciferin 4-monooxygenase (Photuris pensylvanica), Q27757; active means well fitted inhibition curve with a large enough effect; inconclusive means small, poorly fitted or top-dose-only effect; further: potency means the concentration at half of the fitted maximal effect; nearly all actives have a fitted effect of over 60% in size
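Luminescence was the read-out, taken after 8-minute incubation at ambient temperature. Luciferase turned over luciferin with 10 uM ATP in imidazole pH 7.2 buffer containing KCl, MgCl2, Tween 20 and BSA.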
ALDH1A1 inh – qHTS Assay for Inhibitors of Aldehyde Dehydrogenase 1 (ALDH1A1); Purified ALDH1A1, NADH fluorescence, propionaldehyde substrate; Potency, µM (titrated, usually from 75.3 µM), without a hit: top-dose activity, negative = inhibition, hits mostly inhibitors; 220,000 tested, 7.3% active;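 further: potency means the concentration at half of the fitted maximal effect; plate controls were no enzyme wells and a reference inhibitor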
LMNA splice mod – qHTS Assay for Modulators of Lamin A Splicing; HeLa LMNA splicing GFP/RFP minigene ratio, 48 h; Potency, µM (highest dose often 46.1 µM), for inactives: at the highest dose ratio change, negative = inhibition, usual class: inhibitors; 200,000 tested, 0.01% active; active means well fitted inhibition curve with a large enough effect in the signal ratio, with a control signal flat, not every such curve was filed as active; inconclusive means small, poorly fitted or top-dose-only effect, or effect the other way, or a change in a side signal; the % refers to the signal ratio; further: potency means the concentration at half of the fitted maximal effect
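S3 HeLa cells stably expressing lamin A-EGFP splicing minigene plus DsRed2, 600 cells/well, 48 h compound exposure at 37C. Laser-scanning cytometry; analysed as GFP (500-530 nm)/RFP (575-640 nm) total intensity ratio; 0.5% DMSO vehicle.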
HPGD inh – qHTS Assay for Inhibitors of HPGD (15-Hydroxyprostaglandin Dehydrogenase); purified HPGD, NADH fluorescence kinetic, PGE2 substrate; Potency, µM, without a hit: at the top dose activity change, negative = inhibition, most hits filed as inhibitors; 150,000 tested, 4.3% active; further: potency means the concentration at half of the fitted maximal effect
Target sequence (P15428 whole entry, looked up): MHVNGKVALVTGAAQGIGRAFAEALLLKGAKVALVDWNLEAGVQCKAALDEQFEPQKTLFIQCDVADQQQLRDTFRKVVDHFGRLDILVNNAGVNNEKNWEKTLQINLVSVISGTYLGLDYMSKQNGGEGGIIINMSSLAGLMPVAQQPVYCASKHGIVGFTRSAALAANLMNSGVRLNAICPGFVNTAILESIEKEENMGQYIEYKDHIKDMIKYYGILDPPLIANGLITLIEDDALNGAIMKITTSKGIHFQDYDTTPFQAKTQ
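20 nM HPGD preincubated 15 min at room temperature with compound in 50 mM Tris-HCl pH 8, 0.01% Tween 20. Started with 1 mM NAD+ and 30 uM prostaglandin E2; NADH fluorescence (360/450 nm) read 5 times over 30-s intervals, last minus first.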
IMPase inh – qHTS Assay for Identifying the Cell-Membrane Permeable IMPase Inhibitors. Inositol monophosphatase 1 (Rattus norvegicus), P97697. CHO-M1 cells, IP1 accumulation, HTRF TR-FRET ratio. inhibition (IP1 accumulation), % at 46.1 µM. 120,000 tested, under 10 active. AID 901, 2007; active means well fitted curve in the direction sought with a large enough effect in the signal ratio, not every such curve was filed as active; inconclusive means small, poorly fitted or top-dose-only effect, or a change in a side signal; inactive means no such curve, though single readings can be large or run the other way; the % refers to the signal ratio;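 further: cells stimulated with carbachol in lithium chloride buffer; plate controls were DMSO basal wells for no effect and reference inhibitor wells for full effect; higher means more IMPase inhibition seen as more IP1 and lower FRET ratio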
Target sequence (P97697 whole entry, looked up): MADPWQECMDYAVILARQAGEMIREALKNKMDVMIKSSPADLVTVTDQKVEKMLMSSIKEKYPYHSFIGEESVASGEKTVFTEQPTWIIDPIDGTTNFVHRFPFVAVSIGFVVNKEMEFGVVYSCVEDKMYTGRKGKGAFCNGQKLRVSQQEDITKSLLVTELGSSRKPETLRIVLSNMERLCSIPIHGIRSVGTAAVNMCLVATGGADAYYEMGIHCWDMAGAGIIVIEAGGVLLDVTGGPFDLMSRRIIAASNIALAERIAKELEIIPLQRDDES
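Seeded CHO-M1 cells were dosed with compound at up to 46 uM, stimulated with carbachol for 30 min, then lysed in IP-One detection reagents. Higher IP1 lowers the TR-FRET signal.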
PNC assembly inh – High Content Assay for Compounds that inhibit the Assembly of the Perinucleolar Compartment; PC3M PTB-GFP, PNC prevalence imaging, 16 h; active compounds read low; activity change (PNC), negative = inhibition, % at 10 µM; 140,000 tested, 3.1% active;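 active means readout at or below -70, meaning at least 70% loss of cells showing the perinucleolar compartment, a nuclear body marking cancer cells; inconclusive means readout between -30 and a set limit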;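 further: plate controls were DMSO wells for no effect and camptothecin positive control wells for full effect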
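Read-out is percentage of cells bearing a perinucleolar compartment, from automated 20x imaging of fixed, Hoechst-stained PC3M PTB-GFP cells. Cells were seeded 4 h, then exposed 16 h to compound (23 nl of library stock) in duplicate plates.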
* marks the source's active call; other numbers are inactive results; ? = inconclusive; . = not tested or not shown; [ ] = dose if it differs, or a comment. Only some compounds are listed: those with a hit (about 10% of all), similar ones and a draw of the others. Unless noted, the call rests on the fitted dose curve; in most records, active means well fitted inhibition curve with a large enough effect (not every such curve was filed as active); inconclusive means small, poorly fitted or top-dose-only effect, or another doubt; inactive means no such curve, though single readings can be large or run the other way. Unless noted, on the % scale 0 is the no-effect control and ±100 the full control effect.

SMILES	KinaseGlo FLuc	ALDH1A1 inh	LMNA splice mod	HPGD inh	IMPase inh	PNC assembly inh
c1ccc(-c2nc(-c3ccccn3)no2)cc1	3.16µM*	12.5%	-13.7%	-4.4%	-3.1	25.7
O=C1[C@H]2[C@@H](C(=O)N1c1cc(Cl)cc(Cl)c1)[C@]1(C(=O)Nc3ccccc31)N1CCC[C@@H]21	-1.5%	?	-6.7%	-11.9%	1.2	-3.1
O=C(/C=C/c1ccc(N2CCCCC2)c([N+](=O)[O-])c1)c1ccc(S(=O)(=O)N2CCCC2)cc1	-3.5%	4.47µM*	-2.4%	-9.3%	.	31.5
COCC(C)NC(=O)c1cc(-c2cccc(OC)c2)on1 (centres undefined)	-5.5%	7.5%	13.6%	-12.9%	1.3	-10.3
Cc1c(C(=O)Nc2cccc(-c3nc4ccccc4s3)c2)oc2ccccc12	.	.	7.8%[46 µM]	.	.	.
COC(=O)C(C)N1C(=O)S/C(=C/c2cc(C)n(-c3ccccn3)c2C)C1=O (centres undefined)	1.8%	?	0.0%	-4.7%	6.3	15.0
N#C/C(=C\c1c[nH]c2ccccc12)C(=O)c1ccc(O)c(O)c1	-4.6%	?	?	3.55µM*	10.0	.
CCOC(=O)C1=C(C)OC(N)=C(C#N)C1c1cc(F)ccc1F (centres undefined)	-3.8%	8.5%	0.2%	-10.0%	-0.2	-12.2
CN1CCN(c2ccc(S(=O)(=O)N3CCCCC3)cn2)CC1	-0.1%	6.0%	8.7%	-2.1%	1.8	-82.6*
CCN(C(=O)Nc1cn(CC(C)C)c(=O)c2ccccc12)c1cc(C)ccc1C	.	.	-1.8%[46 µM]	.	.	.
CCOC(=O)c1cc(OC(=O)c2ccc(Cl)cc2)n(-c2ccccc2)n1	.	.	.	.	-1.7	.
Cc1ccccc1CSc1ncc(CO)n1Cc1ccc(F)cc1	.	.	8.9%[46 µM]	.	.	.
CCOC(=O)[C@@H](O)Cc1cnc2ccccc2n1	-2.1%[7.66 µM]	-13.5%[13.5 µM]	.	-0.2%	.	.
CC(C)=CCc1c(O)cc2occ(-c3ccc4c(c3)OCO4)c(=O)c2c1O	-6.0%	-8.4%	.	25.1µM*	.	.
COc1cc(NC(=S)NCc2cccs2)cc(OC)c1	-5.9%	-13.9%	4.8%	17.8µM*	.	33.0
Cc1ccc(S(=O)(=O)N2c3ccc(S(N)(=O)=O)cc3CC2C)cc1 (centres undefined)	-1.1%	25.1µM*	3.0%	-5.9%	.	-22.5
COc1ccc(CCNc2cc(N3CCN(C(=O)c4ccc(C)cc4)CC3)ccc2[N+](=O)[O-])cc1OC	-1.5%	8.91µM*	?	-12.8%	.	-20.6
c1ccc(C2=NNC(=NCc3ccc4c(c3)OCO4)SC2)cc1	.	25.1µM*	-5.2%	.	-3.0	?
S=c1[nH]nc(C2CCCCC2)n1Cc1ccccc1	-4.7%	?	?	.	.	.
O=C(O)c1cc(NCc2cccs2)ccc1N1CCOCC1	-0.7%	1.5%	-8.4%	-17.4%	4.5	25.8
Cc1ccc(-c2ccc(/C=C3\C(=O)ON=C3c3ccccc3)o2)c([N+](=O)[O-])c1	2.3%	8.91µM*	?	1.26µM*	2.5	25.6
NS(=O)(=O)c1ccc(CCNC(=O)CSc2nc3ccccc3c(=O)n2CCC(=O)N2CCCCC2)cc1	-4.7%	7.94µM*	.	.	.	.
CC1(C)CC(=O)C2=C(C1)OC(N)=C(C#N)C2c1ccc[nH]1 (centres undefined)	-4.6%	-9.5%	.	.	.	.
Cc1cc(/C=N\NC(=O)COc2cccc3cccnc23)c(C)n1-c1ccccc1	-2.3%	14.1µM*	-0.2%	-16.0%	.	-14.5
O=C(c1csc2ccccc12)n1cccn1	7.4%	11.2µM*	-12.9%	-10.3%	1.0	-86.7*
SMILES	KinaseGlo FLuc	ALDH1A1 inh	LMNA splice mod	HPGD inh	IMPase inh	PNC assembly inh
Cc1ccc(S(=O)(=O)C2(C(=O)N3CCCC(C)C3)CC2)cc1 (centres undefined)	-2.3%	1.1%	12.7%	25.1µM*	7.9	53.5
COc1cc(NC(=O)Nc2ccc3c(c2)OCO3)cc(OC)c1OC	2.0%	7.6%	.	.	.	.
CCOC(=O)c1ccc(NC(=O)Cn2nnc(-c3ccccc3F)n2)cc1	1.7%	5.0%	?	-9.2%	.	12.4
O=C(Nc1ccc(OCc2ccccc2)cc1)c1cccnc1	-4.4%	8.8%	22.3%	-19.2%	8.3	-112.1*
Cc1cccc(Oc2nc3c(c(=O)n(C)c(=O)n3C)n2C)c1C	.	.	.	.	-1.4	.
Cc1cccc(C(=O)n2nc(C)c(S(=O)(=O)N3CCOCC3)c2C)c1	.	.	-19.8%[46 µM]	.	.	.
Cc1c(NN=C(C#N)C#N)c(=O)n(-c2ccccc2)n1C	2.5%	3.55µM*	-16.3%[46 µM]	.	.	.
CC1=NN(c2ccc(S(=O)(=O)O)cc2Cl)C(=O)C1	-1.2%	11.2µM*	3.3%[46 µM]	.	.	.
CC(=O)N1CCOc2cc(S(=O)(=O)Nc3cccc(C(F)(F)F)c3)c(Cl)cc21	.	.	14.8%[46 µM]	.	.	.
CCCn1c(CN2CCN(c3cccc(Cl)c3)CC2)nc2c1c(=O)n(C)c(=O)n2C	-1.9%	?	-13.8%	-1.6%	4.3	14.5
CN(C)CCNC(=O)c1ccc(-c2nn(C)c(=O)c3ccccc23)cc1	3.0%	-11.9%	2.7%	20µM*	-6.6	?
COc1ccc(-c2noc(CCC(=O)N3CCN(Cc4ccccc4)CC3)n2)cc1	-4.0%	?	-1.1%	-5.1%	2.6	-11.6
O=C(N/N=C\C=C\c1ccco1)c1cc(-c2ccc3ccccc3c2)n[nH]1	-2.5%	0.0%	?	31.6µM*	10.2	4.6
O=C(Nc1ccc(-c2cn3ccsc3n2)cc1)C1CCCC1	11.2µM*	-9.8%	5.3%	14.1µM*	2.5	-2.8
CCOc1ccc(NC(=O)c2ccc(N)cc2)cc1	-5.8%	3.8%	-8.8%	-13.8%	-7.9	22.4
CNC(=S)NNC(=O)CCn1nc(C)c(Br)c1C	0.4%	5.5%	17.2%	-11.7%	?	-4.2
O=C(COC(=O)c1ccc2c(c1)S(=O)(=O)c1ccccc1C2=O)NC1CC1	4.7%	14.1µM*	1.7%[46 µM]	.	.	.
S=C(NNc1cccc(Cl)c1)NC1CCCCC1	-0.6%	25.1µM*	?	.	.	.
COC(=O)C(C)N1C(=O)S/C(=C\c2cc(C)n(-c3ccccn3)c2C)C1=O (centres undefined)	10.9%	22.4µM*	-8.9%	-25.8%	12.4	7.0

Screens as filed in PubChem BioAssay.
